# High-throughput results: PubChem, National Center for Advancing Translational Sciences (NCATS)
# The list is not random: actives were taken first. Their share in the collection is about 0.43%.
# aGlu spleen mod: inhibits or activates alpha-glucosidase in human spleen homogenate. P10253. human spleen homogenate, 4-MU-alpha-glucoside fluorescence. Potency, µM (top dose mostly 79.9 µM), for inactives: top-dose activity change, negative = inhibition, most hits filed as inhibitors. actives 0.006% (n = 240,000). AID 2112;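 note: potency is the fitted concentration of half-maximal effect; 0% = enzyme with vehicle and -100% = no enzyme basal signal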
#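 Compounds were titrated against alpha-glucosidase in spleen homogenate at pH 5.0, with 1 mM 4-methylumbelliferyl substrate for 40 min at 37 C. Reactions were quenched with pH 10 NaOH/glycine and fluorescence measured.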
# GAA glycogen: GAA glycogen-cleavage inhibition or activation. P10253. recombinant GAA, glycogen substrate, Amplex Red glucose oxidase fluorescence. Potency, µM (highest dose often 76.4 µM), for inactives: top-dose activity change, negative = inhibition, usual class: inhibitors. actives 0.38% (n = 300,000);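 note: potency is the fitted concentration of half-maximal effect; 0% = full enzyme reaction and -100% = no-enzyme basal signal; the screen sought inhibitors and activators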
#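 Recombinant human alpha-glucosidase (4 nM final) hydrolysed bovine liver glycogen (30 ug) for 40 min at 37 C in pH 5.0 citrate/phosphate with 0.01% Tween-20. Released glucose detected by glucose oxidase/Amplex Red, Ex 573/Em 610 nm. Compounds up to 77 uM; AC50 from Hill fits.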
# GLA inh pH 4.5: blocks human alpha-galactosidase A at pH 4.5 | purified enzyme, 4-MU-alpha-Gal fluorescence, pH 4.5 | 230,000 tested, under 10 active | activity change, negative = inhibition, % at 105 µM | P06280;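 note: 0% = full activity with enzyme and -100% = basal without enzyme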
# aGal spleen mod: alpha-galactosidase A (human) modulation | P06280 | human spleen homogenate, 4MU-alpha-Gal fluorescence, 40 min | Potency, µM (top dose mostly 80 µM), for inactives: at the top dose activity change, negative = inhibition, usual class: inhibitors | actives 0.008% (n = 240,000) | AID 2107;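 note: potency is the fitted concentration of half-maximal effect; 0% = enzyme with vehicle and -100% = no enzyme basal signal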
# Target sequence (P06280 32-429 limits assumed): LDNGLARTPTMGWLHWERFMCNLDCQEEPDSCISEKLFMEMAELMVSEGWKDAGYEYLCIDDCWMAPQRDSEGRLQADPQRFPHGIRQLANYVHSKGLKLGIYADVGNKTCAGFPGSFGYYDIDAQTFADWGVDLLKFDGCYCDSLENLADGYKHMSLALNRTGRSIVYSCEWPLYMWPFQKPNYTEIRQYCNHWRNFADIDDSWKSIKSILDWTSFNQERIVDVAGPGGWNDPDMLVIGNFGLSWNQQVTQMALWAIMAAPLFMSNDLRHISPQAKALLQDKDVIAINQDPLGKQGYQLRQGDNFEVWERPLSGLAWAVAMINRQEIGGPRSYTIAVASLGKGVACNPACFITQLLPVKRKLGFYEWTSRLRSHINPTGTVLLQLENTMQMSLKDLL
#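 Human spleen homogenate (1 ug) as enzyme source, 4-methylumbelliferyl-alpha-D-galactopyranoside 1 mM final, citrate/phosphate pH 5.0 with 0.01% Tween-20. Compounds 40 min at 37C, NaOH/glycine stop; fluorescence Ex 365/Em 440, Hill-fit AC50.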
# GAA inh: inhibitors of human lysosomal alpha-glucosidase; AID 1466; actives 0.005% (n = 200,000); Potency, µM (highest dose often 76.9 µM), for inactives: top-dose activity change, negative = inhibition, most hits filed as inhibitors; purified human GAA, 4-MU-alpha-glucoside fluorescence; P10253;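 note: potency is the fitted concentration of half-maximal effect; plate controls were uninhibited enzyme wells for no effect and no-enzyme background for full effect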
#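 qHTS format, compound range up to 77 uM. Human lysosomal enzyme at 4 nM, 400 uM 4-MU glucoside substrate, pH 5.0, 20 min room temperature; fluorescence after alkaline stop gives activity normalized to controls.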
# N370S GC mod: inhibitors or activators of N370S glucocerebrosidase for Gaucher disease. P04062. N370S GC spleen homogenate, 4MU-glucoside fluorescence. Potency, µM (top dose mostly 59.4 µM), for the others: at the highest dose activity change, negative = inhibition, hits mostly inhibitors. actives 0.092% (n = 330,000). AID 2101;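 note: potency is the fitted concentration of half-maximal effect; 0% = full enzyme activity and -100% = no enzyme basal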
# * = called active by the depositor; ? = inconclusive; . = not tested or not shown; [ ] = another dose, or the depositor's remark. Calls come from the whole dose curve; as a rule, active = well fitted curve in the direction sought with a large enough effect; inconclusive = small, poorly fitted or top-dose-only effect, or another doubt; inactive = no such curve, though single readings can be large; an effect the other way counts as inactive or inconclusive.
SMILES,aGlu spleen mod,GAA glycogen,GLA inh pH 4.5,aGal spleen mod,GAA inh,N370S GC mod
Cc1ccc2oc(-c3cccc(NC(=O)c4sc5c([N+](=O)[O-])cccc5c4Cl)c3)nc2c1,.,-2.4%[76.3 µM],.,.,.,.
CCNc1ccc(S(=O)(=O)N(C)C)cc1NCC(=O)Nc1ccccc1F,-1.2%,?,-8.1,-6.0%,?,10µM*
Cc1cc(Nc2ccc(Cl)cc2)nc(NCc2ccccc2)n1,-9.6%,5.9%,-0.1,-0.1%,-0.6%,22.4µM*
C=CCNC(=S)Nc1ccc(N(C)C)cc1,-2.0%,3.14µM*,-6.8,-2.1%,-5.0%,1.3%
COc1cc(-c2nc3ccccn3c2NCC2CCCO2)ccc1O (configuration not stated),1.3%,28.2µM*,7.5,8.2%,2.9%,-11.3%
CCCC(=O)NC(=S)Nc1ccccc1C(=O)OC,-8.9%,-4.2%,3.9,-6.5%,0.5%,6.5%[12.8 µM]
COC(=O)[C@H](COC(C)(C)C)NC(=O)O[C@@H]1C(=O)c2ccc(OC)cc2O[C@H]1c1cccc(C(F)(F)F)c1,-3.5%,.,-10.6,7.9%,.,17.6%
COC(=O)C1=C(C(=O)OC)[C@@H]2N(C)c3ccccc3[C@@]23C[C@@H](C(=O)OC)N(S(=O)(=O)c2ccc(C#N)cc2)C3=N1,12.2%[17.4 µM],.,-1.7,11.1%[17.5 µM],.,5.2%[12.8 µM]
COC(=O)c1cc(NCc2cccs2)ccc1N1CCOCC1,7.7%,?,-8.0,4.4%,-9.5%,0.7%
CC(C)C[C@H](NC(=O)CNC(=O)[C@H](C)NC(=O)[C@H](CC(C)C)NC(=O)[C@H](CCCNC(=N)N)NC(=O)[C@H](Cc1cnc[nH]1)NC(=O)[C@@H](NC(=O)[C@@H](N)C(C)C)[C@@H](C)O)C(=O)N[C@@H](CC(C)C)C(=O)N[C@@H](CO)C(=O)N[C@@H](CCCNC(=N)N)C(=O)N[C@@H](CO)C(=O)NCC(=O)NCC(=O)N[C@H](C(=O)N[C@H](C(=O)N[C@@H](CCCCN)C(=O)N[C@@H](CC(N)=O)C(=O)N[C@@H](CC(N)=O)C(=O)N[C@@H](Cc1ccccc1)C(=O)N[C@H](C(=O)N1CCC[C@H]1C(=O)N[C@H](C(=O)N[C@@H](CC(N)=O)C(=O)N[C@H](C(=O)NCC(=O)N[C@@H](CO)C(=O)N[C@@H](CCCCN)C(=O)N[C@@H](C)C(=O)N[C@@H](Cc1ccccc1)C(N)=O)C(C)C)[C@@H](C)O)C(C)C)C(C)C)C(C)C,0.1%,.,.,6.3%,.,-2.4%
O=C(O)c1ccccc1-c1ccccc1C(=O)Nc1ccc(F)cc1,.,-0.9%,.,.,.,-1.3%
CCOCC,-4.9%,.,.,3.8%,.,-13.2%
Cc1ccc(-c2nc3ncccn3c2Nc2ccc3c(c2)OCCO3)o1,-3.5%,14µM*,-2.9,4.0%,-3.3%,-2.0%
C/C=C1\COC(C(=O)NCCN2CCOCC2)(C(F)(F)F)C=C1C=C(C)C (configuration not stated),-2.9%,.,.,1.7%,.,14.1µM*
CCCN(CCC)C(=O)C1CCN(c2cc(C)nc3c(-c4ccc(Cl)cc4)c(C)nn23)CC1,.,11.4%[76.3 µM],.,.,.,.
CC1(C)Cc2c(sc3ncn(N)c(=N)c23)CO1,-3.4%,9.8%,2.5,-1.4%,0.9%,-2.7%
CCOC(=O)CCN1C(=O)[C@H]2[C@H]3[C@H](O)[C@H](O)C/C(=N/NC(=O)OCc4ccccc4)[C@@H]3CC[C@@H]2C1=O,3.3%[17.4 µM],.,.,0.3%[17.5 µM],.,2.5%[12.8 µM]
COc1ccc(/C=N\NC(=O)C2=NNC(=O)C2C)cc1 (configuration not stated),-7.7%,28µM*,9.7,-16.0%,4.7%,-3.7%
COc1ccc(-c2nc3cccc(C)n3c2NCC2CCCO2)cc1O (configuration not stated),-1.4%,-6.2%,5.2,-9.0%,11.5%,6.6%
O=C1NN(c2ccccc2)C(=O)/C1=C\c1cccc(OC(=O)c2cccs2)c1,-10.2%,20µM*,-2.5,5.3%,-1.1%,.
CC(C)c1nc(C(=O)N2CCc3c([nH]c4ccccc34)C2c2ccccn2)cs1 (configuration not stated),4.4%,-21.4%,-17.8,-17.0%,?,-27.7%
Cc1[nH][nH]c(=O)c1C(c1ccc(-c2ccc(Cl)c(Cl)c2)o1)c1c(C)[nH][nH]c1=O,-11.2%,31.6µM*,-2.0,-6.4%,-3.8%,-23.3%
CN(C)c1ccc(N/C=C/C(=O)c2ccco2)cc1,2.0%,12.6µM*,-5.4,1.4%,5.3%,3.8%[12.8 µM]
N#CCCCS(=O)(=O)c1nnnn1-c1ccc(F)cc1Br,6.6%,.,0.8,-4.4%,.,-12.6%
O=C(Nc1ccc(Br)cc1)C1CCN(S(=O)(=O)c2cccc3nsnc23)CC1,.,-13.8%[76.3 µM],.,.,.,.
SMILES,aGlu spleen mod,GAA glycogen,GLA inh pH 4.5,aGal spleen mod,GAA inh,N370S GC mod
Cc1c(NC(C)c2cc(Cl)ccc2O)c(=O)n(-c2ccccc2)n1C (configuration not stated),0.6%,11.2µM*,1.3,6.9%,-7.0%,0.0%[12.8 µM]
COc1cc(C(=O)OCCC(C)C)cc(OC)c1O,0.8%,11.2µM*,-16.1,-1.4%,-10.0%,3.5%
CCN1CCC(N(Cc2cccc(OC)c2)C(=O)Nc2cccc(C)c2C)CC1,.,-13.7%[76.3 µM],.,.,.,.
COc1cc(/C=N/Nc2ccccc2C(F)(F)F)ccc1O,?,35.5µM*,0.0,-13.6%,-4.5%,-5.7%
COc1cccc(-c2nc(NCc3ccccc3)c3ccccc3n2)c1,-4.5%,.,.,15.3%,.,-5.1%
Cc1cc(C)cc(N2C(N)=NC(N)=NC2c2cccc(Cl)c2)c1 (configuration not stated),.,-13.3%,.,.,.,-24.6%
CC1Sc2ccc(S(=O)(=O)CCC(=O)Nc3ccc(C(C)C)cc3)cc2NC1=O (configuration not stated),.,.,.,.,.,6.31µM*
COc1ccc(N/C=C2/Sc3ccccc3NC2=O)cc1,1.8%,19.8µM*,0.8,-4.4%,-3.4%,5.3%
Cc1cccc(C)c1NC(=O)CSCC(=O)c1ccc(O)c(O)c1,-9.8%,11.1µM*,-2.1,-3.9%,-19.6%,2.3%
CNNC(=S)Nc1cccc(C(F)(F)F)c1,-0.5%,-29.4%,-9.6,4.2%,-1.4%,11.0%
N#Cc1nc(Cc2ccccc2)oc1NCc1ccccc1,-4.8%,50.1µM*,-7.5,-2.2%,-4.2%,7.5%
N/N=c1\sc2ccccc2n1-c1ccccc1,-7.1%,20µM*,-19.2,-11.2%,-2.7%,4.7%
COc1cc(/C=N\Nc2nc3ccccc3[nH]2)cc(OC)c1OC,4.7%,15.7µM*,0.6,4.7%,0.0%,-1.6%
C=C1CCN(C(Cc2ccccc2)C(=O)Nc2ccc(OC)cc2)S(=O)(=O)c2ccccc21 (configuration not stated),-1.4%,.,.,4.6%,.,4.7%
O=C(O)c1ccccc1NC(=O)N1c2ccccc2Sc2ccccc21,.,17.8µM*,.,.,.,.
CC(C)c1cccc2c([Si](C)(C)C)c3c(nc12)-c1cccc(=O)n1C3,10.2%,.,24.2,?,.,?
CC(=O)Oc1ccc2c(=O)c(Oc3ccccc3)c(C)oc2c1OC(C)=O,-9.0%,3.55µM*,-8.2,-1.7%,-0.7%,6.6%
